CBFb-RUNX1 inh: inhibitors of human CBF-beta and RUNX1 interaction. AlphaScreen CBFb-His/RUNX1-biotin binding, biochemical. Potency, µM (doses to about 59.8 µM), usual class: inhibitors. Q01196+Q13951. AID 1477. 230,000 tested, under 10 active
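CBFb-His/RUNX1-biotin, 30 nM each, preincubated 20 min RT; compound 15 min RT; Ni + streptavidin beads 50 ng each, 90 min RT; AlphaScreen read.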
HTT aggregate: mutant huntingtin aggregation inhibition. PC12 HttQ103-GFP aggregates, Acumen cytometry, 40 h. Potency, µM (top dose mostly 46.1 µM), most hits filed as inhibitors. hit rate 1.1% among 220,000. AID 1688; also: nearly all actives have a fitted effect of over 60% in size
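PC12/HTTQ103-GFP, ecdysone-inducible; teb 100 nM; cpd qHTS titration; GFP aggregates read on laser cytometer, Ex 488/Em 500-530 nm.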
HPGD inh: blocks human HPGD enzyme activity | Potency, µM, usual class: inhibitors | hit rate 4.3% among 150,000 | purified HPGD, NADH fluorescence kinetic, PGE2 substrate | P15428; active = well fitted inhibition curve with a large enough effect, not every such curve was filed as active; inconclusive = small, poorly fitted or top-dose-only effect, or another doubt; inactive = no such curve, though single readings can be large or run the other way
Target sequence (P15428 whole entry, looked up): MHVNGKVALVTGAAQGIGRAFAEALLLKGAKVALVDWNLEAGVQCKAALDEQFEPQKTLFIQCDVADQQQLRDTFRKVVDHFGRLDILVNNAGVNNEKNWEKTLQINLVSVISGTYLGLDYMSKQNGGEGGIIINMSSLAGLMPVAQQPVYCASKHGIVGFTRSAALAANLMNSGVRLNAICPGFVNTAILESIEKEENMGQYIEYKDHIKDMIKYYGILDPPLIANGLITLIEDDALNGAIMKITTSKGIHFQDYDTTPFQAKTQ
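20 nM HPGD preincubated 15 min at room temperature with compound in 50 mM Tris-HCl pH 8, 0.01% Tween 20. Started with 1 mM NAD+ and 30 uM prostaglandin E2; NADH fluorescence (360/450 nm) read 5 times over 30-s intervals, last minus first.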
ALDH1A1 block: inhibitors of human aldehyde dehydrogenase 1A1. Purified ALDH1A1, NADH fluorescence, propionaldehyde substrate. Potency, µM (top dose mostly 75.3 µM), most hits filed as inhibitors. hit rate 7.3% among 220,000; active = well fitted inhibition curve with a large enough effect, not every such curve was filed as active; inconclusive = small, poorly fitted or top-dose-only effect, or another doubt; inactive = no such curve, though single readings can be large or run the other way
PNC inhibitor: perinucleolar compartment assembly inhibition; AID 2417; activity change (PNC), negative = inhibition, % at 10 µM; PC3M PTB-GFP, PNC prevalence imaging, 16 h; hits give low values; hit rate 3.1% among 140,000;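 active = readout at or below -70, meaning at least 70% loss of cells showing the perinucleolar compartment, a nuclear body marking cancer cells; inconclusive = readout between -30 and a set limit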
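PC3M cells stably expressing PTB-GFP, 750–1000 cells/well, treated 16 h at 37 °C with compound (23 nl of library stock), in duplicate. After paraformaldehyde fixation and Hoechst stain, imaged at 20x; PNC prevalence scored by image analysis.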
HTT cytoprotect: cytoprotection in Huntington HTT-Q103 PC12 cell model; Potency, µM (top dose mostly 56.4 µM), hits mostly activators; hit rate 0.14% among 230,000; AID 1471; PC12 HTT-Q103 induced, cytoprotection, ATP luminescence, 40 h; also: nearly all actives have a fitted effect of over 45% in size
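Huntington model: PC12 line, ecdysone-inducible HTTQ103 exon1–GFP, tebufenozide 100 nM. Test articles in a dose series. Endpoint luminescence from cellular ATP.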
A number is an active result; – = inactive; ? = inconclusive; · = no result shown; [ ] = dose if it differs, or a comment. Sampled rows, rich in hits. Any-hit rate of the full collection: about 11%. Unless noted, calls follow the shape of the dose curve; as a rule, active = well fitted curve in the direction sought with a large enough effect; inconclusive = small, poorly fitted or top-dose-only effect, or another doubt; inactive = no such curve, though single readings can be large; an effect the other way counts as inactive or inconclusive.

SMILES	CBFb-RUNX1 inh	HTT aggregate	HPGD inh	ALDH1A1 block	PNC inhibitor	HTT cytoprotect
COCCn1c(=NC(=O)CSCC(=O)Nc2cc(C)on2)sc2cc(C(=O)OC)ccc21	–	–	–	?	-113.4	·
CC1CN(S(=O)(=O)c2ccc(C(=O)Nc3nnc(-c4ccc5c(c4)CCCC5)o3)cc2)CC(C)O1 (centres undefined)	–	3.55µM	–	?	–	–
CCOC(=O)C1CCCN(C(=O)c2cccs2)C1 (centres undefined)	–	–	–	–	–	–[1.9 µM]
O=c1[nH]c(CN2CCN(c3ccccc3Cl)CC2)nc2ccsc12	–	–	–	–	–	–[10 µM]
CCCCCCCn1c2c(c(=N)c3ccccc31)CCC2	–	?	·	?	·	–[10 µM]
Cc1ccc(-c2nc(N)n(C(=O)c3ccco3)n2)cc1	–	–	·	?	·	–
CCn1nc(C)c(CN2CCCC(CO)(Cc3cccc(Cl)c3)C2)c1C (centres undefined)	–	–[9.22 µM]	·	–	·	–[10 µM]
COC(=O)c1ccc(C(NC(=O)OCc2ccccc2)/C(=C/[C@@H](C)C(=O)NCc2ccncc2)c2cccnc2)cc1 (some centres undefined)	–	·	–	–	·	–
COC(=O)c1ccccc1NC(=O)CSc1n[nH]c(C)n1	–	–	–	–	-100.0	–[10 µM]
O=C(Nc1ccc(-c2cn3ccsc3n2)cc1)C1COc2ccccc2O1 (centres undefined)	–	–	–	–	-94.5	–
NCCCCCCC(O)(P(=O)(O)O)P(=O)(O)O	–	·	·	·	·	·
CN1CCN(c2ncc3nc(-c4ccccc4)c(=O)n(C4CC4)c3n2)CC1	·	·	·	?	·	–
COc1ccc(CCN2C(=O)C3C4C=CC(C4)C3C2=O)cc1OC (centres undefined)	–	–	–	?	?	–
COc1ccc(N(CC(=O)NCCSC2CCCCC2)S(C)(=O)=O)c(OC)c1	–	?	22µM	14µM	?	–
CN1C(=O)C(O)(CC(=O)c2ccc3c(c2)OCO3)c2ccccc21 (centres undefined)	–	–	–	–	–	–[10 µM]
C=CCn1c(SCC(=O)c2ccc(OC)cc2)nnc1-c1cc2cccc(OC)c2o1	–	–	–	–	-123	–
[Cl][In]([Cl])[Cl]	–	–	–	–	·	–
N#C/C(=C\Nc1ccccn1)C(=O)c1ccco1	·	·	–	–[13.5 µM]	·	–[10 µM]
CCC(=O)N(Cc1cc(=O)[nH]c2ccccc12)c1cccc(C)c1	–	–	?	40µM	–	–[0.074 µM]
Cc1c(Cl)cnc(NC(=O)COC(=O)c2ccc([N+](=O)[O-])s2)c1Cl	?	–	?	11µM	?	–[10 µM]
O=c1c(-c2cccc(F)c2)nc2cncnc2n1Cc1ccccc1Cl	·	·	·	?	·	–
O=C(O)CCC(=O)N1CCc2cc(S(=O)(=O)Nc3ccc4c(c3)OCCO4)ccc21	–	–	25µM	–	–	–
O=C1c2ccccc2C(=O)N1CCCCSc1nc2ccccc2o1	?	–	25µM	?	–	–
COC(OC)c1nc(SCC(=O)Nc2cccc(Cl)c2)ncc1C(=O)O	–	–[9.22 µM]	·	28µM	·	–[10 µM]
NC(=O)N/N=C/c1cc(Br)ccc1OC(=O)c1ccccc1	–	–	–	–	-81	·
SMILES	CBFb-RUNX1 inh	HTT aggregate	HPGD inh	ALDH1A1 block	PNC inhibitor	HTT cytoprotect
O=C(CSc1nc2cc(S(=O)(=O)N3CCOCC3)ccc2o1)NC1CCCc2ccccc21 (centres undefined)	–	–	8.91µM	2.24µM	?	–[10 µM]
O=c1cc(N2CCOCC2)oc2c1ccc1ccccc12	–	·	·	·	·	·
COc1cc(/C=C2\SC(=S)N(NS(=O)(=O)c3ccccc3)C2=O)ccc1O	–	–[9.22 µM]	·	·	·	–[10 µM]
CCN1CC2=C(OC(N)=C(C#N)C2c2cccs2)/C(=C/c2cccs2)C1 (centres undefined)	–	–	–	18µM	–	–[10 µM]
CCCCN(CCCC)S(=O)(=O)c1ccc(SCC(=O)OCC)c([N+](=O)[O-])c1	–	–[9.22 µM]	–	?	-87.5	–
Cc1nc(NC(=O)CSc2nc3cccnc3n2C2CCCCC2)sc1C	–	–	–	–	-125	–[10 µM]
COC(=O)N1C2=C(c3ccccc3[C@@H]1CC(=O)Nc1ccc3cc4ccccc4cc3c1)[C@@H]1C(=O)N(c3ccccc3)C(=O)[C@@H]1[C@H](C)C2	–[13.1 µM]	·	–	–[13.5 µM]	·	–[10 µM]
Cc1ccc(NC2SC(=O)N(Cc3cccc(C(=O)O)c3)C2=O)cc1 (centres undefined)	–	–	–	25.1µM	–	–
Cc1ccc(/C(=N\O)c2oc3c(C)c4oc(=O)cc(C)c4cc3c2C)cc1	–	?	?	?	–	–[10 µM]
CCn1c(SCC(=O)N/N=C/C=C/c2ccccc2[N+](=O)[O-])nnc1-c1ccc(Cl)cc1	–	–	–	4.5µM	?	–[10 µM]
O=C(CSc1nc2ccc(S(=O)(=O)N3CCOCC3)cc2[nH]1)N1CCOCC1	–	–[9.22 µM]	3.55µM	3.55µM	–	–
O=C(CN1CCCCCC1)Nc1ccccc1F	–	–	–	?	-84.6	–[10 µM]
CCC(=O)OCC(=O)C1(OC(=O)CC)C(C)CC2C3C(Cl)CC4=CC(=O)C=C[C@@]4(C)C3C(O)C[C@@]21C (some centres undefined)	–	·	–	?	·	–
Cc1cc(C)c(C(N)=O)c(Nc2ccc3c(c2)OCCO3)n1	–	–	–	–	-100.0	–[10 µM]
COc1cccc(N2CCN(c3ncnc4c3[nH]c3ccc(F)cc34)CC2C)c1 (centres undefined)	?	6.3µM	–	–	–	–
Cc1ccc(N2C(=O)CSC2=S)cc1C	–	–[9.22 µM]	·	?	·	–
CC(C)C[C@@H](C(=O)N[C@@H](Cc1c[nH]c2ccccc12)C(N)=O)N1C[C@]2(CCCN2C(=O)[C@H](Cc2ccccc2)NC(=O)[C@H](Cc2ccccc2)NC(=O)[C@H](CCC(N)=O)NC(=O)[C@H](CCC(N)=O)NC(=O)[C@@H]2CCCN2C(=O)[C@H](CCCCN)NC(=O)[C@@H]2CCCN2C(=O)[C@@H](N)CCCNC(=N)N)CC1=O	–	·	·	·	·	·
Cc1sc(NC(=O)c2ccccc2)c(C(c2ccccn2)N2CCN(CCO)CC2)c1C (centres undefined)	?	–	–	–	–	–[10 µM]
CC(C)(C)NS(=O)(=O)c1ccc(OCC(=O)Nc2ccc3c(c2)OCCO3)cc1	–	–	–	1.8µM	–	–[10 µM]
COc1ccc(C(C(=O)NC2CCCCC2)N(C(=O)CCl)c2ccc(OC)cc2)cc1 (centres undefined)	–	?	–	–	–	–[10 µM]
COc1ccc(NC(=O)NC(C)(C(F)(F)F)C(F)(F)F)cc1	–	–	–	–	–	–
CCOc1ccc(C(=O)CCc2nc3ccccc3s2)cc1	–	–	–	–	–	–
Cc1c(C(=O)OCC(=O)N2CC(=O)Nc3ccccc32)oc2ccccc12	–	–	–	–	?	–
O=C(NCc1ccco1)c1cc(-c2ccccc2)on1	–	–	–	–	–	–
CCCCn1c(SC(C)C(N)=O)nc2cc(C(=O)OC)ccc2c1=O (centres undefined)	–	–	–	0.6µM	–	–
Cc1ccc(C(=O)CSc2nnnn2-c2ccccc2)o1	–	–	·	3.5µM	·	–
